# ALR H2O2 inh: inhibitors of human ALR sulfhydryl oxidase, primary screen, biochemical, H2O2 detection, HRP-luminol luminescence, single point; 3.8% of 290,000 active; inhibition, % (no concentration beside the values); FAD-linked sulfhydryl oxidase ALR (Homo sapiens), P55789; purified ALR, DTT oxidation;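 active = mean replicate inhibition above about 79%, with every replicate also reaching it, limit read from the data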
# Target sequence (P55789 whole entry, looked up): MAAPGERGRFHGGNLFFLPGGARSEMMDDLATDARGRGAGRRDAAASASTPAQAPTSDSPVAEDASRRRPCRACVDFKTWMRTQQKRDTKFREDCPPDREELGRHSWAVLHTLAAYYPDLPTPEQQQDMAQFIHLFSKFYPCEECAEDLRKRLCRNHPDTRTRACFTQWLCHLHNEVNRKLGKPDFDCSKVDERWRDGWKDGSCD
# PHOSPHO1 block: PubChem AID 1565; Phosphoethanolamine/phosphocholine phosphatase (Homo sapiens), Q8TCT1; recombinant PHOSPHO1, absorbance phosphatase assay; inhibition, % at 13.3 µM; 1.1% of 290,000 active; in the data active = inhibition above about 60%
# Target sequence (Q8TCT1 whole entry, looked up): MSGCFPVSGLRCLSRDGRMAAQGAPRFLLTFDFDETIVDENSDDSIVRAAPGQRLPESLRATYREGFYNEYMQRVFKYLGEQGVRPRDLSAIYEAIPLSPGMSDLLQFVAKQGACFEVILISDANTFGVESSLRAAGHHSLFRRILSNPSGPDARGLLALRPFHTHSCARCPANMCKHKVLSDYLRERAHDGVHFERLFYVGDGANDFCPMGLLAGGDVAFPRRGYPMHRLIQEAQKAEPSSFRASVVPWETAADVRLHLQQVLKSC
# PfM18AAP inh: PfM18AAP inhibitors, malaria aminopeptidase, primary screen, biochemical, QFRET, recombinant enzyme; H-Glu-NHMec fluorogenic cleavage; M18 aspartyl aminopeptidase (Plasmodium falciparum 3D7); inhibition, % at 7.35 µM; 1.2% of 290,000 active;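 active = inhibition above the campaign mean inhibition over all tested compounds plus 3 SD, cut at about 28% in these data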;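 note: 0% = plate median of test compound wells and 100% = 2 mM ZnCl2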
# Cardio protect: cardioprotection against H2O2-induced cell death, primary screen, uHTS, H9c2 cells, ATPLite luminescence; H9c2 cardiomyocytes, H2O2 injury protection, 2 h; protection from H2O2 cell death, % at 20 µM; 0.63% of 360,000 active; AID 588492, 2011;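 active = compounds giving at least 50% protection of heart cells from peroxide-induced death in the single-dose screen, raw or plate-pattern-corrected value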;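 note: 0% = DMSO wells with peroxide and 100% = DMSO wells without peroxide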
# PfG6PD inh: PfG6PD enzyme inhibitors, primary screen, biochemical, fluorescence intensity, uHTS; glucose-6-phosphate dehydrogenase-6-phosphogluconolactonase (Plasmodium falciparum 3D7); 0.78% of 350,000 active; inhibition, % at 20 µM; PfGluPho enzyme, NADPH resazurin-diaphorase fluorescence; AID 504690, 2011;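 active = inhibition reaching at least a set limit at 20 µM in the primary screen, cut at about 59% in these data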;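 note: 0% = DMSO wells with substrate and 100% = DMSO wells lacking glucose-6-phosphate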
# The depositor's hits bear a star; . = no result shown. An excerpt weighted towards active compounds, which were near 5.6% of everything screened.
SMILES,ALR H2O2 inh,PHOSPHO1 block,PfM18AAP inh,Cardio protect,PfG6PD inh
CCCn1c(N)c(N(CCOC)C(=O)CSCC(=O)Nc2cccc(C)c2)c(=O)[nH]c1=O,.,.,.,1,21
CCN1CCCc2cc(CN(CCN3CCOCC3)C(=S)Nc3ccccc3OC)ccc21,99*,34,11,2,7
COc1ccc(N2CCN(C(=O)c3ccc(Br)o3)CC2)cc1,84*,48,-3,4,9
Cc1c(NC(=O)/C(C#N)=C/c2ccc(-c3ccc(Cl)c(Cl)c3)o2)c(=O)n(-c2ccccc2)n1C,.,-29,-3,8,14
COC(=O)[C@H](CC(C)C)NS(=O)(=O)c1ccc(F)cc1Br,.,.,.,-1,12
CCc1cc(-c2n[nH]c(CCC(=O)O)c2-c2nc3ccccc3n2C)c(O)cc1O,15,9,15,-3,25
COc1ccc2oc(C(=O)N3CCN(S(=O)(=O)c4c(C)c(C)cc(C)c4C)CC3)c(C)c2c1,.,.,.,-9,14
Clc1ccccc1-c1nc(N/N=C/c2cccnc2)c2ccccc2n1,-2,15,4,78*,9
CCOC(=O)c1c(N)sc(-c2ccccc2)c1C,99*,-4,10,-12,46
Clc1ccc(Sc2ccc(/C=N/n3cnnc3)o2)cc1,2,31,7,-13,14
COc1ccc(COC(=O)c2cccc(S(=O)(=O)N3CCCC3)c2)cc1F,0,43,1,-5,-7
S=c1[nH]nc(-c2ccncc2)n1Cc1ccco1,96*,-14,9,2,15
Cc1cnc(NC(=O)Cc2ccc(C)c(C)c2)s1,-3,49,2,-1,1
CC(C)(C)C(=O)/C(=C/c1ccc(Cl)cc1)n1cncn1,1,31,-8,0,11
COCc1c(C(=O)NCCc2ccc(OC(F)F)cc2)oc2ccccc12,-6,.,.,-3,5
COc1cc(O)c(C(CC(=O)N2CCCC2)c2ccc(N(C)C)cc2)c(OC)c1 (stereo unspecified),98*,36,.,-2,3
Cc1cc(OCc2cc(C(=O)NCCN3CCCCC3CO)no2)cc(C)c1Cl (stereo unspecified),1,48,4,-6,15
CC1CCC2C(C1)Nc1c(C(=O)O)cccc1C2(C)C (stereo unspecified),98*,10,7,-10,-24
Cn1c(-c2cccc(Br)c2)cnc1NCc1cccnc1,85*,18,16,7,-12
Nc1cc(S(=O)(=O)Nc2cc(Cl)ccc2Cl)ccc1N1CCCC1,.,11,16,-8,8
Cc1ccc([N+](=O)[O-])cc1S(=O)(=O)Nc1ccc(N2CCOCC2)cc1,99*,38,6,-11,10
NC(N)=NN=C(c1ccc(F)cc1)c1ccc(C(F)(F)F)cc1,.,.,.,-20,4
C/C(=N\Nc1ccc(C(=O)O)cc1)c1ccc2c(c1)Nc1ccccc1S2,100*,4,28,-11,11
COc1cccc(C(=O)Nc2ccccc2N2CCCC2)c1,98*,-10,-1,2,2
CCOc1ccc2nc(-c3ccccc3)[nH]c2c1,-53,18,1,-6,50
SMILES,ALR H2O2 inh,PHOSPHO1 block,PfM18AAP inh,Cardio protect,PfG6PD inh
COc1ccccc1C(=O)OCC(=O)Nc1ccc(Cl)cn1,-3,-13,1,6,-11
O=c1[nH]c(/C=C\c2ccc(O)c(Cl)c2)nc(O)c1[N+](=O)[O-],28,22,23,1,6
C=CCn1c(CNC(=O)c2cccs2)nnc1SCC(=O)Nc1ccc(C(=O)O)cc1,1,90*,7,2,0
COC(=O)c1cc(=O)nc2sc(-c3ccc(F)cc3)nn12,-4,95*,-20,-2,59*
CSc1nnc2c(n1)c(C)nn2-c1cccc(C)c1,95*,5,2,-2,-10
COC(=O)c1c(NC(=O)/C=C/C(=O)O)sc(C)c1-c1ccc(C)cc1,98*,48,6,5,-13
COc1cccc(-c2nc(CS(=O)CC(=O)NCCCOC(C)C)c(C)o2)c1 (stereo unspecified),99*,-10,-2,2,3
COc1ccc(C(C)=O)cc1CSC(=N)N,99*,37,5,24,-13
Cc1c(C(=O)NNC(=O)c2ccccc2O)oc2ccc(Br)cc12,4,.,.,33,-27
CCOc1cc(/C=C2/C(=O)ON=C2C)ccc1O,99*,24,25,5,7
Cc1cc(OCc2nc3ccccc3s2)ccc1N,98*,20,14,-2,52
COCCn1c(SCC(=O)c2ccccc2)nc2c(c1=O)SCC2,94*,5,-3,2,-9
COc1ccccc1N(C(=O)c1ccco1)C(C(=O)NC1CCCCC1)c1cc(OC)c(OC)c(OC)c1 (stereo unspecified),-7,28,12,3,0
Cc1ccc(C(=O)C2CCOC(C)(C)C2)cc1 (stereo unspecified),-2,15,8,12,17
Cc1oc(-c2ccccc2F)nc1CN1CCC(C(=O)NC2CCCCCCC2)CC1,.,-11,1,-9,-11
CC(C)CN1C=C2C(=O)C(C)(OC(=O)CCc3ccccc3)C(=O)C=C2C=C1c1ccc(C#N)cc1 (stereo unspecified),-9,31,.,-1,58
Cc1cccc(N2C(N)=C(C#N)C(C#N)(C#N)C2c2ccccc2)c1 (stereo unspecified),37,8,-20,-8,-18
COc1cc(O)c(C(CCN2CCCCC2)c2ccc(N(C)C)cc2)c(OC)c1 (stereo unspecified),98*,31,.,1,3
CCCCNC(=O)c1ccc(Cc2cn(C)c3ccccc23)nc1,.,.,.,6,.
COc1ccccc1C(=O)C1CCCN(Cc2cccc(OCCO)c2)C1 (stereo unspecified),-5,3,-6,3,5
O=C(Nc1nc(=O)n(C(=O)c2cccc(C(F)(F)F)c2)s1)c1ccccc1,97*,20,1,3,16
COc1ccc(-n2c(N)cc(=O)nc2SCC(=O)N2CCN(c3ccccc3)CC2)cc1,99*,31,7,3,7
CCc1nnc(NC(=O)c2sc3nc4cc(C)ccc4cc3c2N)s1,-1,99*,12,14,50
Cc1ccc(C(=O)Nc2ccc(N3CCOCC3)nc2)cc1,-21,50,3,5,4
CC(C)N1C(=O)S/C(=C/c2cccnc2)C1=O,24,45,13,3,11
Cc1cccc(OCCCC(=O)N2CCCCCC2)c1C,-8,.,1,-1,6
